Assay outcomes deposited in PubChem by National Center for Advancing Translational Sciences (NCATS).
NS1 inh: influenza NS1 inhibition | Potency, µM (top dose mostly 46.1 µM) | 270,000 compounds, 0.4% hits; further: actives are rising curves; nearly all actives have a fitted effect of over 50% in size
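Read-out: OD600 growth recovery of NS1-expressing budding yeast. Cells grown overnight at 30C in -URA glucose medium, washed, resuspended and diluted 1:100 in 2% galactose assay medium, pH 6.0. Same strain lacking NS1 served as positive control.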
Shiga toxin inh: Shiga toxin inhibition; inhibition, % at 38.7 µM; 290,000 compounds, 9.2% hits; Vero cells, Shiga toxin protein synthesis inhibition reporter; AID 2315; in the data active means inhibition mostly above about 28%, no sharp cut-off; inactive means mostly below about 43%
Pf growth 48h: inhibits P. falciparum growth in the first generation, 48 h; P. falciparum luciferase growth in erythrocytes, 48 h; Potency, µM (series often up to 28.7 µM), hits mostly inhibitors; 310,000 compounds, 5.9% hits; AID 504832; active means well fitted inhibition curve with a large enough effect; inconclusive means small, poorly fitted or top-dose-only effect, or another doubt; inactive means no such curve, though single readings can be large or run the other way
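A one-generation exposure of luciferase-tagged malaria parasites in RPMI 1640/Albumax erythrocyte culture, 37 C and 5% CO2. Inhibition is inferred from decreased luminescence after adding detection reagent.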
Pf growth 96h: P. falciparum growth inhibition at 96 hour, primary screen for plastid delayed-death inhibitors | P. falciparum luciferase reporter growth, 96 h | Potency, µM (top dose mostly 28.7 µM), hits mostly inhibitors | 320,000 compounds, 6.9% hits | AID 504834; active means well fitted inhibition curve with a large enough effect; inconclusive means small, poorly fitted or top-dose-only effect, or another doubt; inactive means no such curve, though single readings can be large or run the other way
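Readout is luminescence from an integrated firefly luciferase in P. falciparum. Red cells, 2% hematocrit and 0.05% parasitemia final, were cultured with compound through two parasite generations (96 hours) at 37 C, 5% CO2.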
Cycloheximide cs: affects cycloheximide protein synthesis inhibition readout, counter-screen. cell reporter, cycloheximide protein synthesis inhibition counterscreen. max response, %. 300,000 compounds, 12% hits. AID 2314; in the data active means max response mostly above about 13%, no sharp cut-off; inactive means mostly below about 14%; further: read at 38.3 µM for the half of the compounds with a filed dose
SARS PLpro yeast: blocks SARS-CoV papain-like protease in a yeast assay. 330,000 compounds, 0.19% hits. Potency, µM (highest dose often 32.9 µM), usual class: activators. S. cerevisiae expressing SARS-CoV PLpro, growth rescue; further: nearly all actives have a fitted effect of over 55% in size
Of the large screens only hits and unclear results are named; the others gave an inactive call. Rows were chosen to be rich in hits. Some 21% of all compounds tested hit in one or more screens of this group. Unless noted, the call rests on the fitted dose curve.

CC1CCN(c2ccc(C(=O)NCc3ccco3)cc2[N+](=O)[O-])CC1	Shiga toxin inh 54, Pf growth 48h 0.83µM, Pf growth 96h 1.2µM, Cycloheximide cs 22
Cc1csc(NC(=O)CCc2nc3ccccc3s2)n1	Cycloheximide cs 24
CC1CC(C)CN(S(=O)(=O)c2ccc(C(=O)N3CCOCC3)cc2)C1 (stereo not given)	Pf growth 48h inconclusive
Cc1ccc(-c2nnc(SCC#CCOC(=O)c3ccco3)o2)cc1	Cycloheximide cs 27 (no result: Pf growth 48h)
CC(=O)Nc1ccc(NC(=O)Cn2nc(C(=O)Nc3ccc(C)cc3)ccc2=O)cc1	none
CCN(CC)CCNCC(=O)Nc1ccc(Cl)cc1C(=O)c1ccccc1	Pf growth 96h inconclusive (no result: Pf growth 48h)
CCOc1ccc(-c2nc(S(=O)(=O)c3ccccc3)c(NCc3cccnc3)o2)cc1	NS1 inh inconclusive, Pf growth 48h 13.1µM (no result: Pf growth 96h)
Cc1onc(-c2ccccc2)c1C(=O)N/N=C/c1c(F)cccc1Cl	none
CCn1c(C)nc2cc(C(=O)N/N=C/c3ccc(O)c(O)c3O)ccc21	none
CCOC(=O)c1cnc2nc(C)[nH]n2c1=O	none
O=C(CCN1CCCCC1=O)NC1CCCN(Cc2ccc(Cl)cc2)C1 (stereo not given)	Pf growth 96h inconclusive
O=C(COc1ccc2c(-c3ccccc3)cc(=O)oc2c1)Nc1cccnc1	Pf growth 48h inconclusive
OC(COCc1ccc2c(c1)OCO2)CN1CCCCC1 (stereo not given)	Pf growth 96h 12µM
O=C1c2ccccc2NC(c2ccc(O)cc2)N1/N=C/c1ccc(O)cc1 (stereo not given)	Shiga toxin inh 43, Cycloheximide cs 19
OC(COCc1cccs1)CN1CCCCCC1 (stereo not given)	NS1 inh inconclusive, Pf growth 48h 13µM
COc1ccc(C2NC(=O)NC(C)=C2C(=O)OCc2ccc3c(c2)OCO3)cc1OC (stereo not given)	Pf growth 48h 4.65µM
O=C(Nc1nccs1)c1ccc(-c2ccccc2[N+](=O)[O-])o1	Shiga toxin inh 106, Cycloheximide cs 54
COc1ccccc1NC(=O)c1ccc(-c2ccc(Br)cc2)o1	none (no result: Pf growth 48h)
Cn1c(C(=O)NCCCN2CCOCC2)cc2c(=O)n(C)c3ccccc3c21	NS1 inh inconclusive (no result: Pf growth 48h)
CC1CC(C)CN(CCCNC(=O)C2CCCN(c3nnc(N4CCCC4=O)s3)C2)C1 (stereo not given)	Pf growth 96h inconclusive
CCOC(=O)C1(C)NC(c2ccco2)C2C(=O)N(C)C(=O)C21 (stereo not given)	none
CCCCN(CCCC)C(=O)c1c[nH]c2ccc(S(=O)(=O)Nc3cccc(Cl)c3C)cc2c1=O	none (no result: NS1 inh, Shiga toxin inh, Cycloheximide cs)
CCOC(=O)C1=C(C)NC(=O)NC1c1ccc2c(c1)OCO2 (stereo not given)	none
Cn1c(=O)c2cc(NC(=O)c3ccccc3Cl)c(=O)oc2n(C)c1=O	none
O=S(=O)(c1ccccc1)c1nc(-c2ccco2)oc1NCc1ccccc1	Pf growth 96h 8.28µM (no result: Pf growth 48h)
CNCc1cc2ccc(C)cc2[nH]c1=O	none
CN(CC(=O)Nc1ccccc1Cl)C(=O)COC(=O)Cc1ccc(F)cc1	none
Cc1cccc(N(C(=O)c2ccc(CN3CCOCC3)o2)C(C(=O)NC(C)(C)C)c2ccc(F)cc2)c1 (stereo not given)	Pf growth 48h 8.3µM, Pf growth 96h inconclusive
O=C(NCC1CCCO1)c1ccc(OC2CCN(C(=O)C3CC3)CC2)cc1 (stereo not given)	none
O=C(NCCCNCCCNC(=O)c1ccc(/C=N/O)nc1)c1ccc(/C=N/O)nc1	Pf growth 48h 9.28µM, Pf growth 96h 2.62µM
Cc1cc(-c2nnc3n2N=C(c2ccccc2Br)CS3)n[nH]1	Pf growth 48h inconclusive, Pf growth 96h 12µM
Cc1c(O)ccc2c(CC(=O)N[C@@H](Cc3c[nH]c4ccccc34)C(=O)O)cc(=O)oc12	none
CCCC(C(=O)NCc1ccco1)N(C(=O)CNS(=O)(=O)c1ccc(Cl)cc1)C1CCCC1 (stereo not given)	Pf growth 48h 12µM
CCOc1ccc(N(C(=O)CNC(=O)c2cccs2)C(C(=O)NCC2CCCO2)c2ccc(OC)c(OC)c2)cc1 (stereo not given)	Pf growth 48h 9.3µM
COc1ccc(CN(C)C(=O)Cn2ccc(N)nc2=O)cc1OC	Pf growth 96h inconclusive (no result: NS1 inh, Shiga toxin inh, Cycloheximide cs)
CSCC[C@H](NC(=O)N1C[C@H]2C[C@@H](C1)c1cccc(=O)n1C2)C(=O)Nc1ccc(NC(C)=O)cc1	none
N/C(=N\OC(=O)c1ccccc1Cl)c1cccc([N+](=O)[O-])c1	Shiga toxin inh 52, Cycloheximide cs 37
COc1ccc(-n2ncc3c2CC(C)(C)CC3NC(=O)CCn2cncn2)cc1 (stereo not given)	Pf growth 96h inconclusive
COc1ccccc1CC(=O)Nc1ccc2[nH]ncc2c1	Pf growth 48h 10µM
CC1CCCN(c2ncnc3c2cnn3-c2ccc(Cl)cc2)C1 (stereo not given)	Shiga toxin inh 59.5, Cycloheximide cs 61.8
COc1ccc([N+](=O)[O-])cc1NC(=O)C(C)NNC(=O)c1cccc([N+](=O)[O-])c1 (stereo not given)	none (no result: NS1 inh, Shiga toxin inh, Pf growth 48h, Pf growth 96h, Cycloheximide cs)
COc1ccc(-n2c(CN3CCN(c4ccccn4)CC3)nc3ccc([N+](=O)[O-])cc3c2=O)c(OC)c1	Pf growth 48h 11.7µM
COc1ccc(C(=O)Nc2ccc3[nH]ncc3c2)cc1OC	none
O=C(O)c1ccc(NC(=O)c2cn(-c3ccccc3)nc2-c2ccc(F)cc2)cc1	Shiga toxin inh 94, Cycloheximide cs 39 (no result: NS1 inh)
C#CC[N+](C)(C)CCCCCCCCCCCC	Pf growth 48h 1.5µM, Pf growth 96h 0.37µM
Cc1ccc(CNC(=O)CN2CCN(c3ccc(F)cc3)CC2)cc1	none
CCOC(CCn1ccc(O)c(Cc2ccc(Cl)cc2)c1=O)OCC	Pf growth 48h inconclusive
CCC(=O)N1CCCN(S(=O)(=O)c2ccc(C)cc2)C1c1ccc(OC)cc1 (stereo not given)	Pf growth 48h 13µM
CCOc1cc(/C=C/c2ccc3cccc([N+](=O)[O-])c3n2)ccc1O	Cycloheximide cs 12.8
c1ccc(OCCN2CCN(C(c3ccccc3)c3ccccc3)CC2)cc1	Pf growth 48h inconclusive
O=C(O)CC(NC(=O)C12CC3CC(CC(C3)C1)C2)c1ccc(OC2CCCC2)cc1 (stereo not given)	none (no result: NS1 inh)
O=C1[C@H]2[C@@H](c3ccc(Cl)cc3)N3C(=O)N(c4cccc(Cl)c4)C(=O)[C@@]3(Cc3ccc(Cl)cc3)[C@H]2C(=O)N1C1CCCCC1	Pf growth 48h 2.62µM, Pf growth 96h inconclusive (no result: NS1 inh, Shiga toxin inh, Cycloheximide cs)
CCCCN1C(=S)SC(C)(C)C1/[N+]([O-])=C/c1ccc(S(=O)(=O)NC)cc1 (stereo not given)	Pf growth 96h inconclusive
